# Results: the supplement of paper PMC11417369
# In all, about 25,000 sequences were measured (“ln(normalized median fluorescence intensity)”: median about 6.7, highest 2% from about 10 on). The full list was thinned out, with the highest values kept by preference.
# System: PfHDP1 homeodomain (GST-tagged)
# Assay: gcPBM binding intensity (ln(normalized median fluorescence intensity)); higher = stronger DNA binding
# Outline: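 Binding of GST-tagged P. falciparum DNA-binding domains, expressed in E. coli and used at about 25 μg on average, was carried out for 1 h in 1× PBS containing 1% milk, 0.2 mg/ml BSA, 0.5% salmon testes DNA and 0.03% Triton X-100. The target was an Agilent 4 × 180k array of primer-extended double-stranded 36-bp intergenic genomic probes plus negative controls, read with Alexa488 anti-GST antibody at 488 nm. Binding intensity is the highest Masliner-normalised natural-log median intensity across replicate spots of either probe orientation.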
row,Sequence,gcPBM binding intensity (ln)
1,TTTTTAAAAAATAAGAAAAAATAAATATATTACAAA [XGTACX_negctrl_site191],6.58
2,TTTAAAACCCTAAAAAAAAAAAAAAAAAAAAAAAAA [CACACA_negctrl_site1212],6.26
3,TATATAATATATAAATGTACTTTTGTCTTATATGAA [XGTACX_site7211],6.32
4,TCTTAAAATATATAGGTGCAAAAAAAAAAAAAAAAA,8.62
5,GAGGTACATTAATTAGTGCATTAAAATTTTTATCCT,9.85
6,ATATATATATATATGTGTACACAAAAAATATTATAT [XGTACX_site5741],9.26
7,TATATACATATATGCACACAAAAAAATATATATTTT [CACACA_site1729],10.1
8,TGTATTATATATACACAAATATTTATGTGTGTGTTT [XGTACX_negctrl_site475],6.71
9,TTCTCTATAAATGCTGCACACACATTTAATTATTTA [CACACA_site8828],8.06
10,CAATGCTTTATCAATACATGCATATATATAGAAATA [TGCATGCA_site857],6.46
11,TATTTTATATTTTATGCACACTTATAAGAAATATGT [CACACA_site5647],9.42
12,TAAATTATATTATGCACACTTAAAAATATATTTAAC [CACACA_site3512],9.29
13,TTATGTTCTTAATGCACACTTATAAGTATCTTATAA [CACACA_site1394],9.72
14,TATAAATTAAAATGTGTGCACTAAATTGAAATAGAA,10.6
15,ATTTATAAAATTAATGCACACATCAGCATTTATAAA [CACACA_site1025],10.6
16,AAATAAATAATTTAATGTACATATATAATATATATA [XGTACX_site1831],6.81
17,ATACATATGGTGGATCGTACATATATATAATATGTA [XGTACX_site8631],6.5
18,TTTTAATTATATTATGCACACACAATTGGAAAAAAA [CACACA_site8598],10.2
19,AGTAGTCTGGAGAAGAGTACATAGTATCTGGTAGCT [XGTACX_site2017],6.4
20,TATTATTTAATCAAATGTACATAGAAAATGTATGTA [XGTACX_site4433],6.21
21,AACGTTCAATTTAAATGTACAAATGTATTTAAATAT [XGTACX_site315],6.38
22,AGTATATACACGTGCGTGCACAGATATTCTTTTTTT [GTGCAC_site9398],9.58
23,TTTCAAAATGTGTAAAATAAAAATAATATCATTACA [TGCATGCA_negctrl_site521],6.42

row,Sequence,gcPBM binding intensity (ln)
1,AATTAACAAAGACACACACACACACGCACAAAAAAA [CACACA_site6388],7.33
2,TTTTTTTTTGTTAAAGTGCATATATTAAATTTTCCT [GTGCAC_site9677],7.82
3,AAATTAATACATTATTGTACTTTTCATGTGCAGAAA [XGTACX_site8284],8.11
4,CTATATATTTTTCATTGTACACAAATTAAAGAAAAA [XGTACX_site8385],6.61
5,AAAATATAGGTATGCACACACATATACTTCTGTGCA [CACACA_site1409],10
6,AGATAAAAAAAGTACACACACACATATATATATATA [CACACA_site3072],9.22
7,TATATATATATATGTACACACATCAATCATATTAAC [CACACA_site1946],9.26
8,TTTTGTTATTTTTCAGTGCAATATGATAATAATATA,9.56
9,CTTTTAAATTATTTTTGTACATAATTATATATATAT [XGTACX_site4128],8.27
10,TTTTATATTTTATGCACACTTATAAGAAATATGTAC [CACACA_site3040],10.6
11,TTTTTTTTTTTTTTGTGTACTAATATTATAAATTTT [XGTACX_site4405],6.44
12,AAGAAAGGTTAAACATGTACATAAATATTTTACATA [XGTACX_site5024],6.28
13,TATATATATATAAGATGTACCCTTTGAAATAATAAT [XGTACX_site7215],8.66
14,ACATCAAGCAGACACACACACACACCCACCCACCCA [CACACA_site8012],6.5
15,TTATAAAAAATTTTAGTGCATATATGATTTATATAT [GTGCAC_site9831],9.44
16,ATTTATGTTATATATACACACACAAAAGAAAAAAAA [CACACA_site8977],6.89
17,ATTATCAATATGAAGGTGCATTTAAATAATATTTAC,9.62
18,TATTCATGCATATACACACACATATATTTATATTTT [CACACA_site7786],7.08
19,TGTATGTATAATTGAGTGCACAGAAAAAAAAAAGAA,10.6
20,ATTTAATACAAATACACACACAAATATGTACCTATA [CACACA_site7718],7.02
21,TTTATATTAGGTCTTGAACGATTTTCATCATTATTA [TGCATGCA_negctrl_site100],6.04
22,ATATTGACAAATATTACACACATATATATATATATA [CACACA_site4079],9.39
23,TACAAATATATAAAATGTACATATATATACATATTA [XGTACX_site3029],6.13
